By ΔTm is commonly meant the shift of the melting midpoint relative to a reference.

Each structure is given as a SMILES string. Several values for one entry are separate records, joined by “and”; a condition that tells them apart may be missing. Equal values may be shown once. Numbered stars: 1 amine (or outer) side, 2 acyl side, 3 side chain; on linkers, the order of the positions; unused ones are H or OH. Bridge positions count the residues as written; N and C are the ends. Square brackets hold non-standard residues; d marks the D form. Peptide text beside a SMILES is read from it. I, II: the chains in the order shown. Hexamethylenediamine = C(CCCN[*:2])CCN[*:1]; Dip = N[C@H](C(=O)O)C(c1ccccc1)c1ccccc1; Chg = N[C@H](C(=O)O)C1CCCCC1; NMeA = CN[C@@H](C)C(=O)O

In the first experiment the target is Bromodomain-containing protein 4 (Homo sapiens) (UniProt O60885). The settings on record: Compound concentration 20.0 uM, Protein concentration 2.0 uM, Result type QC Liability.
Take `Cc1nc2ccccc2c(-c2ccc3c4c(ccnc24)CCO3)c1[C@H](OC(C)(C)C)C(=O)O`: the ΔTm was -1.5 °C. As for `CC(C)(C)C(=O)NCc1ccc(Cl)c(C(=O)Nc2ncc[nH]2)c1`, the ΔTm is -0.82 °C. In the case of `Cc1c(CCC(=O)O)cccc1NC(=O)[C@@H](c1ccc(-c2cncc(Cl)c2)c(F)c1)C1CCCC1`, the ΔTm came out at 0.73 °C. Same read-out and setting: the same measure for `COc1cc(-c2cn(C)c(=O)c3cnccc23)c(OC)cc1CN(C)C`: -0.72 °C. Consider `C[C@@H]1CN(CC(=O)N2CC(C)(C)c3nc(CO)c(Cc4ccc(F)cc4)cc32)[C@@H](CN2CCOC[C@H]2C)CN1`, for which the thermal shift (ΔTm) was -1.96 °C. Regarding `CN(C)CCCN1c2ccccc2Sc2ccc(Cl)cc21`, the ΔTm is -1.94 °C. With `CC1CNCCc2c1nc1ccnn1c2N1CC(C(=O)N2CCC(C)(C)C2)C1` (stereo not drawn), the ΔTm is -3.66 °C.

Turning to `CNc1ncc2cc(-c3ccc(-c4cccc(C)n4)cc3Cl)c(=O)n(C[C@H]3OC[C@H](N)CO3)c2n1`, the ΔTm is -1.96 °C. On the same count and under the same terms, to `COc1cc(-c2cncc(-c3ccc(N4CCN(C(C)C)CC4)cc3)c2C)cc(F)c1C(N)=O` belongs -2.5 °C. Regarding `c1ccc(C2CCN(c3cnc4c(N5CCOCC5)nccn34)CC2)cc1`, the ΔTm was -0.69 °C. `Cn1c(C2(NC(=O)c3ccc4c(C5CCCC5)c(-c5ncc(Br)cn5)n(C)c4c3)CCC2)nc2ccc(/C=C/C(=O)O)cc21`: the ΔTm is 0 °C and -4.93 °C. Take `Cc1nc2ccc(Oc3ccc(F)cc3)cc2c(=O)n1C[C@H]1CCCN(C(C)C)C1`: the ΔTm is 0.67 °C. Turning to `C[S+](C)[O-]`, the thermal shift (ΔTm) was 0 °C (2×) and -2.05 °C. On to `Nc1nccc(-c2c(-c3ccc(F)cc3)ncn2C2CCN(Cc3ccon3)CC2)n1`, for which the ΔTm was -2.58 °C. For `CCN(C)S(=O)(=O)Nc1cccc(-c2ccc3c(NC(=O)C4CC4)n[nH]c3c2)c1`, the ΔTm was determined as 0.55 °C. Consider `CC(C)S(=O)(=O)c1ccccc1Nc1nc(N[C@@H]2CCCN(CCCCCCCNC(=O)COc3cccc4c3C(=O)N(C3CCC(=O)N(C)C3=O)C4=O)C2)ncc1Cl` (stereo partly drawn), for which the ΔTm was -2.43 °C.

On to `OC(c1ccc(-c2ccc(CN3CCN(Cc4ccncc4)CC3)cc2)c(F)c1)(C(F)(F)F)C(F)(F)F`, for which the ΔTm is -1.34 °C.

For the molecule `Cc1c(CN2CCC3(CC2)CN(c2ncnc4sc(CC(F)(F)F)cc24)C3)ccc2c1cc(C#N)n2CC(N)=O`, the ΔTm was 1.17 °C. `FC(F)(F)c1ccc(CNc2ccc(Cc3c[nH]c4ncc(Cl)cc34)cn2)cn1`: the ΔTm came out at 2 °C. For `O=C1CCCN1CCNc1nc(Nc2ccc(Cl)c(Cl)c2)ncc1C(F)(F)F`, the ΔTm is -2.43 °C.

As to `Clc1ccccc1C(c1ccccc1)(c1ccccc1)n1ccnc1`, the ΔTm is -5.6 °C.

As to `CCCCC[C@H](O)/C=C/[C@H]1[C@H](O)CC(=O)[C@@H]1CCCCCCC(=O)O`, the ΔTm is -1.54 °C. Take `Cc1ncc(C(=O)Nc2cc(C(C)(C)C)on2)cc1-n1cc(-c2cnn(C)c2C)nn1`: the ΔTm is -3.35 °C. For `Cc1[nH]c2c(N3CCCCC3)c(-c3ccccc3)nn2c(=O)c1-c1ccc(O)cc1`, the ΔTm was -1.3 °C.

In the case of `N=C(N)NCCC[C@H](NC(=O)CC1(CC(=O)N2CCN(C3c4ccccc4NC(=O)c4ccccc43)CC2)CCCC1)C(=O)NCCn1c(=O)n(-c2ccccc2)n(-c2ccccc2)c1=O` (stereo partly drawn), the ΔTm is 0.44 °C. As to `CN(C)C(=O)Cn1cc(-c2nc(C3(c4ccc(-c5cnc(N)nc5)cc4)CC3)no2)cn1`, the ΔTm is -1.16 °C.

`CC(=O)Nc1nc(C)c(S(=O)(=O)Nc2ccc(C(O)(C(F)(F)F)C(F)(F)F)cc2)s1`: the ΔTm was -1.81 °C.

With `C[C@@H]1OCC2(CCN(c3cnc(Sc4ccnc(N)c4Cl)c(N)n3)CC2)[C@@H]1N`, the ΔTm is -2.61 °C. For `Cc1cn([C@H](C)CC#N)c(=O)c2cc(Cn3nc(C(F)F)cc3Cl)nn12`, the ΔTm is -1.08 °C.

Another experiment addresses T1, Transcription intermediary factor 1-alpha (Homo sapiens) (UniProt O15164).
T1 sequence (whole entry): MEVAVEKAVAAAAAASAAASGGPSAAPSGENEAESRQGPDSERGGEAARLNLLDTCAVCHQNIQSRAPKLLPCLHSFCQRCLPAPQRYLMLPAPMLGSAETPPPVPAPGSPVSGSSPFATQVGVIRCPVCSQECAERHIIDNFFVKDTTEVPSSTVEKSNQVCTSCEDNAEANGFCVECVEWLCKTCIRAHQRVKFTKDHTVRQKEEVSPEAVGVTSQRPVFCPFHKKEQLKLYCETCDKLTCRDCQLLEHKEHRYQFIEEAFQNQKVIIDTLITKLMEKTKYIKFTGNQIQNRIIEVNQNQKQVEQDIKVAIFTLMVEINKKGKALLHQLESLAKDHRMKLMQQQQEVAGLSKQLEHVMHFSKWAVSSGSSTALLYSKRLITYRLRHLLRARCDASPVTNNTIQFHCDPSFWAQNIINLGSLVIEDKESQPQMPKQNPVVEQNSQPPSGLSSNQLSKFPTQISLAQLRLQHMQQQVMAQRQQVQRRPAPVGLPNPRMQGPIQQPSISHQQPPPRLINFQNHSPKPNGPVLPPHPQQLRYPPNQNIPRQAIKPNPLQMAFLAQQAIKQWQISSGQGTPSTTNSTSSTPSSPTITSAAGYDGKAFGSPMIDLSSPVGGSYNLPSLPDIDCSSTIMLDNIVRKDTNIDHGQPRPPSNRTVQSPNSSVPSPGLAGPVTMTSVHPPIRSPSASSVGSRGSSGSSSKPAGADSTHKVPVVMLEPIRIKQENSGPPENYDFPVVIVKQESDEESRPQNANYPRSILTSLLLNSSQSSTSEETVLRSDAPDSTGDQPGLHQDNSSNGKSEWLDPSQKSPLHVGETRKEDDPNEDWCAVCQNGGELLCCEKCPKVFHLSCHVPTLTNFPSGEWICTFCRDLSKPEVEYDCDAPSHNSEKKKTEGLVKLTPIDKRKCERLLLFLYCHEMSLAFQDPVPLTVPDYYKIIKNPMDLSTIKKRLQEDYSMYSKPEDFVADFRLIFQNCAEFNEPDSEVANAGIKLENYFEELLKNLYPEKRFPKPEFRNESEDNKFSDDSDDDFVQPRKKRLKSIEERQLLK
The conditions noted are these: Compound concentration 20.0 uM, Protein concentration 2.0 uM, Result type QC Liability.
Regarding `CC(=O)N1CCC(c2ccc(C(=O)NC3=NCCN3)cc2C(F)(F)F)CC1`, the ΔTm was found to be 0.31 °C. Consider `Cc1ncsc1-c1ccc(CNC(=O)[C@@H]2C[C@H](O)CN2C(=O)[C@@H](NC(=O)C2(F)CC2)C(C)(C)C)c(OCCOc2ccc(CN3CCN(c4cc(-c5ccccc5O)nnc4N)CC3)cc2)c1` (relative stereo), for which the thermal shift (ΔTm) is 1.57 °C.

With `COCc1c(-c2cc3cc(C)cc(OC)c3s2)c2c(N)ncnn2c1CN[C@@H]1CCNC1=O`, the ΔTm is 0.22 °C. Same read-out and setting: to `CCN1C(=O)c2cc(C)ccc2N(C)c2ncccc21` belongs 0.2 °C; to `Nc1c(CC(=O)O)cccc1C(=O)c1ccc(Br)cc1`, -0.77 °C. Consider `CN[C@@H](C)C(=O)N[C@H](C(=O)N1CCC[C@H]1C(=O)N[C@H](C(=O)NCCCCCCNC(=O)[C@@H](NC(=O)[C@@H]1CCCN1C(=O)[C@@H](NC(=O)[C@H](C)NC)C1CCCCC1)C(c1ccccc1)c1ccccc1)C(c1ccccc1)c1ccccc1)C1CCCCC1` (I: H-[NMeA][Chg]P[Dip] / II: H-[NMeA][Chg]P[Dip]; linker I:C-II:C via Hexamethylenediamine), for which the ΔTm was -4.59 °C.

On to `CNC(=O)c1ccc(C)c(-n2c(C)cc(OCc3ccc(F)cc3F)c(Br)c2=O)c1`, for which the ΔTm was -2.58 °C.

As for `CN1CCCN(C(=O)c2cccc(-c3ccc(/C=C4/C(=O)Nc5ccc(Cl)cc54)o3)c2)CC1`, the ΔTm is -5.43 °C. Take `CC(C(=O)Nc1cc(C#N)ccc1CCCC(=O)O)c1ccc(F)c2ccccc12` (stereo not drawn): the ΔTm is -1.35 °C. As to `CNC(=O)COc1cc2cc(Nc3nc(N4C[C@H](C)C[C@H](C)C4)ncc3Cl)ccc2n(C)c1=O`, the ΔTm stood at 0.23 °C. For `Cc1nc2ccccc2c(-c2ccc3c4c(ccnc24)CCO3)c1[C@H](OC(C)(C)C)C(=O)O`, the ΔTm is 0.24 °C.

With `CC(C)(C)C(=O)NCc1ccc(Cl)c(C(=O)Nc2ncc[nH]2)c1`, the ΔTm was -0.67 °C.

Regarding `Cc1c(CCC(=O)O)cccc1NC(=O)[C@@H](c1ccc(-c2cncc(Cl)c2)c(F)c1)C1CCCC1`, the ΔTm stood at 0.32 °C. The same measure, in the same setting: the same measure for `COc1cc(-c2cn(C)c(=O)c3cnccc23)c(OC)cc1CN(C)C`: 0.32 °C; for `C[C@@H]1CN(CC(=O)N2CC(C)(C)c3nc(CO)c(Cc4ccc(F)cc4)cc32)[C@@H](CN2CCOC[C@H]2C)CN1`: -0.43 °C. With `CN(C)CCCN1c2ccccc2Sc2ccc(Cl)cc21`, the ΔTm is -3.45 °C.

Take `CC1CNCCc2c1nc1ccnn1c2N1CC(C(=O)N2CCC(C)(C)C2)C1` (stereo not drawn): the ΔTm was determined as 0.37 °C. The same measure, in the same setting: to `CNc1ncc2cc(-c3ccc(-c4cccc(C)n4)cc3Cl)c(=O)n(C[C@H]3OC[C@H](N)CO3)c2n1` belongs -2.28 °C; to `COc1cc(-c2cncc(-c3ccc(N4CCN(C(C)C)CC4)cc3)c2C)cc(F)c1C(N)=O`, -3.06 °C; to `c1ccc(C2CCN(c3cnc4c(N5CCOCC5)nccn34)CC2)cc1`, -1.25 °C. On to `Cn1c(C2(NC(=O)c3ccc4c(C5CCCC5)c(-c5ncc(Br)cn5)n(C)c4c3)CCC2)nc2ccc(/C=C/C(=O)O)cc21`, for which the thermal shift (ΔTm) is 0.68 °C and -0.65 °C.

On to `Cc1nc2ccc(Oc3ccc(F)cc3)cc2c(=O)n1C[C@H]1CCCN(C(C)C)C1`, for which the thermal shift (ΔTm) came out at 0.18 °C.

With `C[S+](C)[O-]`, the ΔTm is 0 °C (2×) and -2.19 °C. Turning to `Nc1nccc(-c2c(-c3ccc(F)cc3)ncn2C2CCN(Cc3ccon3)CC2)n1`, the ΔTm is -2.27 °C. The same measure, in the same setting: to `CCN(C)S(=O)(=O)Nc1cccc(-c2ccc3c(NC(=O)C4CC4)n[nH]c3c2)c1` belongs -0.53 °C; to `CC(C)S(=O)(=O)c1ccccc1Nc1nc(N[C@@H]2CCCN(CCCCCCCNC(=O)COc3cccc4c3C(=O)N(C3CCC(=O)N(C)C3=O)C4=O)C2)ncc1Cl` (stereo partly drawn), -1.22 °C. Take `OC(c1ccc(-c2ccc(CN3CCN(Cc4ccncc4)CC3)cc2)c(F)c1)(C(F)(F)F)C(F)(F)F`: the ΔTm was -2.91 °C. Regarding `Cc1c(CN2CCC3(CC2)CN(c2ncnc4sc(CC(F)(F)F)cc24)C3)ccc2c1cc(C#N)n2CC(N)=O`, the ΔTm stood at 0.7 °C. As for `FC(F)(F)c1ccc(CNc2ccc(Cc3c[nH]c4ncc(Cl)cc34)cn2)cn1`, the ΔTm worked out at 1.98 °C. On to `O=C1CCCN1CCNc1nc(Nc2ccc(Cl)c(Cl)c2)ncc1C(F)(F)F`, for which the ΔTm was -1.81 °C. As for `Clc1ccccc1C(c1ccccc1)(c1ccccc1)n1ccnc1`, the ΔTm is -5.38 °C. As for `CCCCC[C@H](O)/C=C/[C@H]1[C@H](O)CC(=O)[C@@H]1CCCCCCC(=O)O`, the ΔTm was determined as 0.28 °C. With `Cc1ncc(C(=O)Nc2cc(C(C)(C)C)on2)cc1-n1cc(-c2cnn(C)c2C)nn1`, the ΔTm was -3.56 °C.

As for `Cc1[nH]c2c(N3CCCCC3)c(-c3ccccc3)nn2c(=O)c1-c1ccc(O)cc1`, the ΔTm was -2.05 °C. Consider `N=C(N)NCCC[C@H](NC(=O)CC1(CC(=O)N2CCN(C3c4ccccc4NC(=O)c4ccccc43)CC2)CCCC1)C(=O)NCCn1c(=O)n(-c2ccccc2)n(-c2ccccc2)c1=O` (stereo partly drawn), for which the ΔTm is -2.38 °C. For `CN(C)C(=O)Cn1cc(-c2nc(C3(c4ccc(-c5cnc(N)nc5)cc4)CC3)no2)cn1`, the ΔTm was 0.32 °C. Regarding `CC(=O)Nc1nc(C)c(S(=O)(=O)Nc2ccc(C(O)(C(F)(F)F)C(F)(F)F)cc2)s1`, the ΔTm was -0.92 °C. On the same count and under the same terms, the same measure for `C[C@@H]1OCC2(CCN(c3cnc(Sc4ccnc(N)c4Cl)c(N)n3)CC2)[C@@H]1N`: -0.86 °C; for `Cc1cn([C@H](C)CC#N)c(=O)c2cc(Cn3nc(C(F)F)cc3Cl)nn12`: -1.23 °C.

The values above are taken from ChEMBL document CHEMBL5308504, “Tm Shift (DSF) assay results for EUbOPEN Chemogenomics Library” (2023).
